From PubChem BioAssay (NCATS)
Results filed as inconclusive are left out. Active and inactive are the calls of the source. Unless noted, the call rests on the fitted dose curve; in most records, active means well fitted curve in the direction sought with a large enough effect; inconclusive means small, poorly fitted or top-dose-only effect, or another doubt; inactive means no such curve, though single readings can be large; an effect the other way counts as inactive or inconclusive.

How the values were obtained:
[1] = molecular target: Alpha-galactosidase (Coffea arabica) (UniProt Q42656); assay: Counterscreen for Glucocerebrosidase Inhibitors: qHTS Assay for Coffee Bean alpha-Galactosidase at pH 4.5 (AID 957); further: series mostly up to about 77 µM
Chain of Alpha-galactosidase (Coffea arabica) (Q42656 whole entry, looked up): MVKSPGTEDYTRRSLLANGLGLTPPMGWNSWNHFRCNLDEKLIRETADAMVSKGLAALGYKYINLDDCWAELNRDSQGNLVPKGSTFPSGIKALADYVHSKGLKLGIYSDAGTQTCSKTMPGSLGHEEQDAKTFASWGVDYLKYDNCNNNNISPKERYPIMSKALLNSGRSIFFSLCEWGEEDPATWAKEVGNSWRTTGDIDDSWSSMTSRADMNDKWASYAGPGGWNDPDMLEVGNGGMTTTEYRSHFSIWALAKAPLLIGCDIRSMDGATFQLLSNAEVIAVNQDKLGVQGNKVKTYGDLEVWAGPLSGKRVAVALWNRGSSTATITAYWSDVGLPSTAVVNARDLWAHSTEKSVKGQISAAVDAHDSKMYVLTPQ
Outline: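 Green coffee bean enzyme (2 nM final) was incubated with compounds (0.7 nM to 77 uM) and 4-methylumbelliferyl alpha-D-galactopyranoside (80 uM final) in 50 mM citric acid, 0.005% Tween-20, pH 4.5, 20 min at room temperature; AC50 from Hill fits.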

[2] = molecular target: Alpha-galactosidase (Coffea arabica) (UniProt Q42656); assay: Counterscreen for Glucocerebrosidase Inhibitors: qHTS Assay for Coffee Bean alpha-Galactosidase at pH 5.9 (AID 998)
Outline: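 Compounds were titrated from 0.7 nM to 77 uM against green coffee bean alpha-galactosidase (2 nM) using 80 uM fluorogenic 4-methylumbelliferyl substrate. After 20 min at room temperature, reactions were stopped at pH 10 and read by fluorescence.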

[3] = Validation screen for inhibitors of Lassa infection (AID 463096; calls by dose curve)
[4] = Inducers of the Endoplasmic Reticulum Stress Response (ERSR) in human glioma: Validation (AID 504836)
Outline: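 ERSR induction read as luciferase luminescence (Bright-Glo, 10 min at room temperature) in stably transfected human U87-MG glioma cells exposed to compounds for 16 h, using GRP78 as sensor.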

[5] = qHTS for Inhibitors of the Functional Ribonucleoprotein Complex (vRNP) of Lassa (LASV) Arenavirus: LASV Primary Screen - GLuc reporter signal (AID 1347082; calls by dose curve; tested in HEK293 reporter line; further: series mostly up to about 57 µM; nearly all actives have a fitted effect of over 60% in size)
[6] = qHTS for Inhibitors of the Functional Ribonucleoprotein Complex (vRNP) of Lassa (LASV) Arenavirus: Viability assay - alamar blue signal for LASV Primary Screen (AID 1347083; calls by dose curve; tested in HEK293 reporter line; further: series mostly up to about 57 µM; nearly all actives have a fitted effect of over 80% in size)
[7] = qHTS for Inhibitors of the Functional Ribonucleoprotein Complex (vRNP) of Lymphocytic Choriomeningitis Arenaviruses (LCMV): Viability assay - alamar blue signal for LCMV Primary Screen (AID 1347085; calls by dose curve; tested in HEK293 reporter line; further: series mostly up to about 57 µM; nearly all actives have a fitted effect of over 80% in size)
[8] = molecular target: Nucleoprotein (Lymphocytic choriomeningitis virus (strain Armstrong)) (UniProt P09992); assay: qHTS for Inhibitors of the Functional Ribonucleoprotein Complex (vRNP) of Lymphocytic Choriomeningitis Arenaviruses (LCMV): LCMV Primary Screen - GLuc reporter signal (AID 1347086; calls by dose curve; further: series mostly up to about 57 µM; nearly all actives have a fitted effect of over 70% in size)
Chain of Nucleoprotein (Lymphocytic choriomeningitis virus (strain Armstrong)) (P09992 whole entry, looked up): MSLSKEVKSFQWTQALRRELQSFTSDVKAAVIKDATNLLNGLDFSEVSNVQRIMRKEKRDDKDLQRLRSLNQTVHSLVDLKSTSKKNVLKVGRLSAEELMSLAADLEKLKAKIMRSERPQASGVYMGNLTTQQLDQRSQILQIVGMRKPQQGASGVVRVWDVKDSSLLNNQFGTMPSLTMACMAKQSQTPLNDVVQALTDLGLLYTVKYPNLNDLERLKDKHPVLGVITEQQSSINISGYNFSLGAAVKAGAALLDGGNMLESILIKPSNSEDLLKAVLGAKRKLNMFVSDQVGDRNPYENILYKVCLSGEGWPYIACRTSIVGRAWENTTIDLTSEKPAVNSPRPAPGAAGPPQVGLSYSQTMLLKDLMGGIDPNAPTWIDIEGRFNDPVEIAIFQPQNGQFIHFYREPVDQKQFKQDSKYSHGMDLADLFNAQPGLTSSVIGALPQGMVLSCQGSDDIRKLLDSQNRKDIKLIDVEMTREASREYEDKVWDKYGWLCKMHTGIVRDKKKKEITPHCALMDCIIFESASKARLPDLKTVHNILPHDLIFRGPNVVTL

Measured: Potency

COc1cc(CNC(=O)CCCCCCC(C)C)ccc1O
inactive: all assays above

Fc1ccc(CN(C2=NCCN2)c2c(Cl)cccc2Cl)cc1
inactive: all assays above

CN1CCc2ccccc2Cc2[nH]c3ccccc3c2CC1
inactive: all assays above

N#CC(C#N)=C(N)/C(C#N)=C/c1ccc(O)cc1
inactive: all assays above

C[N+](C)(CCCCCC[N+](C)(C)CCCN1C(=O)c2cccc3cccc(c23)C1=O)CCCN1C(=O)c2cccc3cccc(c23)C1=O
not listed: [1]
inactive: all other assays above
